An excerpt weighted towards active compounds, which were near 6.8% of everything screened.
PMK inhibit: blocks S. pneumoniae phosphomevalonate kinase | inhibition, % at 10 µM | 0.49% of 65,000 active | purified PMK, PK/LDH-coupled NADH absorbance 340 nm;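 active = top-ranked compounds by inhibition in the single 10 µM screen, taking a fixed number of the strongest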
Fluor 339 460: intrinsic fluorescence of library compounds, ex339/em460 – biochemical, MLSMR library, data from DPM-DC assay, artefact control, profiling panel; fluorescence fold increase at 10 µM; compound autofluorescence, ex339/em460 nm, NADH buffer; hits give high values; 1 = no-compound wells, NADH background; 5.5% of 65,000 active; AID 709;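 active = at 10 µM, mean starting fluorescence two-fold or more over control wells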;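 also: signal is the first read of a kinetic run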
MK inhibit: inhibitors of Streptococcus pneumoniae mevalonate kinase; purified MK, PK/LDH-coupled NADH absorbance 340 nm; inhibition, % at 10 µM; 0.48% of 65,000 active;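 active = ranked among the strongest by inhibition in the single 10 µM screen, a fixed top-ranked set picked for dose follow-up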
Abs 340nm: absorbance at 340 nm; compound absorbance at 340 nm, fold over control; fold change at 10 µM; 65,000 tested, under 10 active; AID 708;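 active = at 10 µM dose, initial 340 nm absorbance at least 2 fold that of control wells; inactive = change under 2 fold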;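 also: initial absorbance extrapolated from kinetic A340 decline of NADH oxidation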
Spn DPM-DC inh: S. pneumoniae DPM-DC inhibition; 0.49% of 65,000 active; purified DPM-DC, PK/LDH coupled NADH fluorescence; calls only at 10 µM;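 active = the 320 compounds with the highest percent inhibition in the single-dose primary screen, excluding strongly autofluorescent ones, cut at about 32% in these data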;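 also: kinetic rate of NADH fluorescence loss reporting ADP formed by the decarboxylase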
NADH enzymes: inhibition of NAD/NADH coupling enzymes, library profiling; coupled PK/LDH NADH assays, four targets; IC50, µM (highest dose often 10 µM); 0.02% of 65,000 active;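 active = single-dose screening hits from any of four coupled enzyme assays that gave an IC50 when retested across doses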;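 also: the DPM-DC format reads NADH fluorescence rather than 340 nm absorbance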
Each line names hits and unclear results; the compound was inactive in the other large screens; [ ] = dose if it differs, or a comment.

O=C(Nc1ccc(F)cc1F)NC1CC(=O)N(Cc2ccccc2)C1 (configuration not stated)	none
O=C(Nc1ccc(Cl)cc1C(=O)Nc1ccc(Br)cn1)c1ccco1	Fluor 339 460 2.3
COc1ccc2[nH]c(=O)c(CN(CCc3ccccc3)Cc3nnnn3CC3CCCO3)cc2c1 (configuration not stated)	Fluor 339 460 2.52
Cc1cccc(NC(=O)c2sc3nc(-c4ccc(F)cc4)cn3c2C)n1	Fluor 339 460 4.51 (not shown: Spn DPM-DC inh)
COCCn1c(=NC(=O)CSC(C)=O)sc2cc(OC)ccc21	none
COCCNC(=O)CSc1nc(-c2ccc(OC)c(OC)c2)cc(C(F)(F)F)n1	Fluor 339 460 2.1
O=c1c2cc(N3CCOCC3)ccc2[nH]c(=S)n1CCCN1CCN(c2ccccc2F)CC1	Fluor 339 460 3.54, Spn DPM-DC inh active
O=C(Nc1ccc(Cl)cc1)c1cc2nc(-c3ccco3)cc(C(F)(F)F)n2n1	Fluor 339 460 2.5
Cc1ccc2nc(-c3ccccn3)oc2c1	Fluor 339 460 3.01
CS(=O)(=O)N(CC(=O)N1CCCCC1)c1sc2c(c1C#N)CCCC2	none
CCOC(=O)c1sc2c(c1C)C(c1cccs1)C1=C(CCCC1=O)N2 (configuration not stated)	Fluor 339 460 4.79 (not shown: Spn DPM-DC inh)
CCN(CC)CCNc1ncnc2c1[nH]c1ccc(OC)cc12	Fluor 339 460 2.36 (not shown: Spn DPM-DC inh)
O=C1NC(=O)c2cc(NC(=O)C3CCCCC3)ccc21	Fluor 339 460 3.6 (not shown: Spn DPM-DC inh)
COc1ccc(-c2nnnn2CCc2ccccc2)cc1	none
CN(C)CCNc1oc(COc2ccc(-c3ccccc3)cc2)nc1C#N	none
CC(C)c1cc(=O)oc2c3c4c(cc12)CCCN4CCC3	Fluor 339 460 2.06 (not shown: Spn DPM-DC inh)
CCOC(=O)N1CCN(c2ncnc3c2oc2nc(CC(C)C)c4c(c23)CCC4)CC1	none
Cc1csc2ncc(C(=O)Nc3ccon3)c(=O)n12	Fluor 339 460 4.8 (not shown: Spn DPM-DC inh)
COc1ccc(S(=O)(=O)n2nc(OC(=O)c3c(-c4ccccc4Cl)noc3C)cc2N)cc1	none
O=C(Cn1cccc1)N1CCN(C(c2ccccc2)c2ccccc2)CC1	none
O=C(NC1CC1)c1ccc(S(=O)(=O)NC2CCCCCC2)cc1	none
CCOc1nc(-c2ccccc2)ccc1-c1noc(COc2ccccc2)n1	Fluor 339 460 2.87
Cc1nnc(SCCn2c(N3CC(C)CC(C)C3)nc3c2c(=O)[nH]c(=O)n3C)s1 (configuration not stated)	none
Cc1ccccc1S(=O)(=O)Cc1ccc(C(=O)NCc2cccnc2)o1	none
CN1/C(=N\O)c2cccc3cccc1c23	Fluor 339 460 2.21
O=C(O)[C@@H](c1ccccc1)N1Cc2ccccc2C1=O	MK inhibit 72.0
Cc1cc(=O)oc2c(CN3CCC(C)CC3)c(O)c(Cl)cc12	Fluor 339 460 2.3 (not shown: Spn DPM-DC inh)
Nc1nc(NC(=O)c2ccco2)nn1-c1ccccc1	none
Cc1nc2ncnn2c(C)c1Cc1ccc(Cl)cc1F	none
O=c1c2ccccc2nc2n1CC/C2=C/N1CCN(c2cccc(C(F)(F)F)c2)CC1	none
CC(C)Cn1cc(C(=O)NCCCN2CCCC2=O)c2c3ccccc3n(C)c2c1=O	Fluor 339 460 3.9
COC(=O)[C@@H](NC(=O)N1CCN(c2cccc(C(F)(F)F)c2)CC1)C(C)C	PMK inhibit 30
COCCCNc1oc(COc2ccc(Cl)cc2Cl)nc1C#N	none
CCC(CO)n1cnnc1-c1ccncc1 (configuration not stated)	none
COc1ccc(-c2cc(C(F)(F)F)nc(SCC(=O)Nc3cc(C)on3)n2)cc1OC	Fluor 339 460 3.78 (not shown: Spn DPM-DC inh)
O=C(Nc1nnc(-c2ccc3c(c2)OCCO3)o1)c1ccc(Cc2ccccc2)cc1	Fluor 339 460 2.11 (not shown: Spn DPM-DC inh)
O=C(OCC(=O)N1CCN(C(=O)c2ccco2)CC1)c1cc(-c2ccccc2)nc2ccccc12	none
O=C(Nc1nnc(-c2ccccc2)o1)c1nc2ccccc2s1	Fluor 339 460 2.2 (not shown: Spn DPM-DC inh)
Cc1csc(NC(=O)CSc2nnc(-c3ccoc3C)n2Cc2ccco2)n1	none
Cc1noc(C)c1CSc1ccc2ccccc2n1	none
COc1cc2nc(C3CCC3)n(NC(=O)C3CCCC(OC)C3)c(=O)c2cc1OC (configuration not stated)	PMK inhibit active
Cc1cccn2c(=O)c3cc(C(=O)NCc4ccco4)c(=N)n(CCc4ccccc4)c3nc12	Fluor 339 460 3.8 (not shown: Spn DPM-DC inh)
CCOC(=O)c1c(NC(=O)COC(=O)c2c(C)noc2C)sc2c1CCC2	none
CCN(CC)CCn1cnc2c([nH]c3cccc(OC)c32)c1=O	Fluor 339 460 3.73 (not shown: Spn DPM-DC inh)
Fc1ccc2[nH]c3c(N4CCN(c5ccccc5)CC4)ncnc3c2c1	none
COc1ccc(-c2cc(C(=O)NCC(C)C)no2)cc1	none
Cc1ccc2[nH]c3c(NCCN4CCOCC4)ncnc3c2c1	none
COc1nc(-c2ccc(Cl)cc2)ccc1-c1noc(-c2ccncc2)n1	Fluor 339 460 2.8
Cn1c(N2CCC(C(N)=O)CC2)nc2c1c(=O)n(Cc1ccc(Br)cc1)c(=O)n2C	none
Cc1ccc2cc(C#N)c(NCc3ccco3)nc2c1	Fluor 339 460 3.8 (not shown: Spn DPM-DC inh)
Cc1ccc(-c2nc3nc4ccccc4nc3n2Cc2ccco2)cc1	Fluor 339 460 2
CCCCn1c(CNC(C)=O)nc2ccccc21	none
COc1ccc(C2=CC(c3ccc(F)cc3)n3nnnc3N2)cc1 (configuration not stated)	none
Cc1cc(C)c2c(=O)n(CC(=O)NCCCN3CCN(c4ccccc4F)CC3)sc2n1	Spn DPM-DC inh active
COc1ccccc1N1CCN(CC(=O)Nc2cc(C)nn2-c2nc(C)cc(C)n2)CC1	none
COc1ccc(C(=O)N2CCc3cc(OC)c(OC)cc3C2)cc1OC	none
COC(=O)c1c(NC(=O)c2c(C)noc2C)sc2c1CCCCCC2	Fluor 339 460 3.4 (not shown: Spn DPM-DC inh)
CCN(CC)S(=O)(=O)c1ccc2[nH]cc(C(=O)NCCC3=CCCCC3)c(=O)c2c1	none
COC(=O)c1c(NC(=O)CN2CCCC(C)C2)c2c(C)cccc2n1C (configuration not stated)	none
Cc1ccc2nc(-c3cccnc3)oc2c1	Fluor 339 460 2.72
Cc1ccc2oc(-c3ccc(NC(=O)CC(C)C)cc3)nc2c1	Fluor 339 460 2.2 (not shown: Spn DPM-DC inh)
Cc1nn2c(c1-c1ccccc1)NC1=C(C(=O)CCC1)C2c1cccnc1 (configuration not stated)	Fluor 339 460 3.81 (not shown: Spn DPM-DC inh)
CC(=O)Nc1c(-c2ccccc2)nc2ncccn12	Fluor 339 460 2.2 (not shown: Spn DPM-DC inh)
CCOC(=O)c1cc2c(=O)n3cccc(C)c3nc2n(CCOC)c1=NC(=O)c1ccncc1	Fluor 339 460 2
Cc1cc(C)c2c(c1)-c1cc(C)nn1C(c1ccc3c(c1)OCO3)N2 (configuration not stated)	Fluor 339 460 2.7

Source: PubChem BioAssay (SRMLSC)
